# Source: PubChem BioAssay
# Unmarked numbers belong to inactive results. Calls of active or inactive are those of the source.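 How the source made its calls, unless noted: active means growth inhibition above 50% at the single 2 µM test dose, taken to imply half-maximal potency below 2 µM; inactive means the rest.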
# Assay: antimalarial activity against Dd2 strain (AID 2302);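 further: 0% = DMSO untreated growth and 100% = chloroquine plus artemisinin killed control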
# Details: P. falciparum Dd2 in RBCs, LDH growth readout, 72 h; at 2 µM; active compounds read high
row,SMILES,growth inhibition
1,CC(Nc1nncc(-c2cccc(F)c2)n1)c1ccc(F)cc1 (stereo not given),89% (active)
2,FC(F)(F)c1ccc2nc(-c3cccc(-c4ccc(CNCCc5ccncc5)cc4)c3)[nH]c2c1,100% (active)
3,CN1CCC(Oc2ccc(CN3CC[C@H](NC(=O)c4ccc(F)c(F)c4)C3)c3ccccc23)C1 (stereo not given in full),27%
4,CCC1(C)CC(CCNCc2ccccc2O)(c2ccccc2OC)CCO1 (stereo not given),93% (active)
5,COc1ccc(N2CCN(CCCCNC(=O)c3ccc(NC(=O)c4cc(C(F)(F)F)cc(C(F)(F)F)c4)cc3)CC2)cc1OC,100% (active)
6,COc1ccc2nccc([C@@H](O)CN3CCC(NCc4cc5oc(=O)[nH]c5cc4F)CC3)c2c1,4%
7,CC(C)CCN=C(N)Nc1ccc(OCCCOc2ccc(NC(N)=NCCC(C)C)cc2)cc1,95% (active)
8,COC(=O)c1ccc(NC(=O)Nc2cccc(CCNCc3ccccc3)c2)cc1,10%
9,N#Cc1cccc(NC(=O)Nc2cccc(-c3ccc(-c4nc5ccc(C(F)(F)F)cc5[nH]4)cc3)c2)c1,99% (active)
10,CC1CCC(C(C)C)C(OC(=O)CSc2nnc3c(n2)[nH]c2ccccc23)C1 (stereo not given),74% (active)
11,COC(=O)c1cc(C(=O)CN(Cc2ccccc2)C(C)C)ccc1O,-1%
12,O=C(NCc1ccc(C(=O)NC2CCCCCC2)cc1)c1ccc(O)c(-c2ccc(Cl)c(Cl)c2)c1,21%
13,COc1ccc(NC(=O)c2ccc3[nH]c(-c4ccc(Cl)cc4)cc3c2)cc1OCCN(C)C,78% (active)
14,NC(N)=Nc1nc(-c2cccc(NC(=O)NCc3ccc(OC(F)(F)F)cc3)c2)cs1,26%
15,FC(F)(F)c1ccc2nc(-c3ccc(-c4ccc(CNCCc5ccncc5)cc4)cc3)[nH]c2c1,100% (active)
16,CN(C(=O)/C=C/c1c(Cl)cccc1Cl)C1CCN(CCCCCNC(=O)/C=C/c2ccc(Cl)c(Cl)c2)CC1,62% (active)
17,COc1ccc(CCn2c(=N)c(C(=O)NCc3cccnc3)cc3c(=O)n4ccccc4nc32)cc1,5%
18,COc1cc(F)c2ncc(Cl)c(CCN3CCC(NCc4ccc5c(c4)NC(=O)CS5)CC3)c2c1,85% (active)
19,Fc1ccc2nc(-c3ccc(-c4cccc(CN5CCN(c6ccncc6)CC5)c4)cc3)[nH]c2c1,101% (active)
20,O=c1cc(NCCCNCc2cc(Br)ccc2F)[nH]c2ccccc12,14%

row,SMILES,growth inhibition
1,O=C(Nc1ccc(S(=O)(=O)N2CCCCCC2)cc1)c1cc(-c2ccccc2O)n[nH]1,76% (active)
2,CC(C)NCc1cccc(-c2ccc(-c3nc4ccccc4[nH]3)cc2)c1,66% (active)
3,O=C(NCCCCN1CCC(c2c[nH]c3ccccc23)CC1)c1sc(-c2ccc(C(F)(F)F)cc2)nc1CO,3%
4,O=C(Nc1ccc(Cl)cc1F)NC1CCN(CCCCCNC(=O)[C@@H]2C[C@H]2c2ccc(Cl)c(Cl)c2)CC1,27%
5,Cc1ccc2nc(C)cc(Nc3ccccc3O)c2c1,6%
6,CC(C)c1ccc(-c2nc3ncc(Cl)cc3[nH]2)cc1,77% (active)
7,COc1cc(-n2cnc3cc(-c4ccc(Cl)cc4)sc3c2=O)ccc1OCCN1CCC(c2cccc(NC(C)=O)c2)CC1,80% (active)
8,COc1ccc2nccc(N3CCC(CCNCc4ccc5c(n4)NC(=O)CS5)CC3)c2n1,75% (active)
9,Nc1ncc(-c2ccsc2)c2ccc(-c3cnc[nH]3)cc12,70% (active)
10,NOCCCCOc1ccccc1,2%
11,Fc1ccc(-c2cncc(Nc3ccncc3)n2)cc1,11%
12,COc1ccc2nccc([C@@H](O)CN3CCC(NCc4ccc5sc(=O)[nH]c5c4)CC3)c2c1,-3%
13,CCc1ccc(CN2CCC(CNC(=O)c3cc(-c4cccc(F)c4)cs3)C2)cc1 (stereo not given),4%
14,CCOc1ccccc1CNc1nccc(NCCc2cn(C)c3ccccc23)n1,62% (active)
15,CCCCCCCCCCN1C(=O)C2C(CCCCNC(C)=O)NC3(C(=O)N(Cc4ccc(C(C)(C)C)cc4)c4ccccc43)C2C1=O (stereo not given),65% (active)
16,CC(CN)OCn1cnc2c(N)ncnc21 (stereo not given),3%
17,O=C(NCCc1ccc(Cl)c(Cl)c1)[C@@H]1CCCN1C(=O)c1ccc(O)c(-c2cccc(C(F)(F)F)c2)c1,82% (active)
18,COc1cc(C(F)(F)F)cc2[nH]c(CNCCCNc3nc4ccccc4[nH]3)cc12,2%
19,CC(C)CSc1cc(C(=O)Nc2cc(Cl)ccc2O)ccn1,34%
20,O=C(NC1CCN(c2ccnc3cc(Cl)ccc23)C1)c1cccc(F)c1 (stereo not given),98% (active)

# Assay: human hepatoma cell viability loss – ATP luminescence, cytotoxicity control for P. falciparum antimalarial project, primary screen (AID 2303;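 active means inhibition above 50%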;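 further: 0% = DMSO wells and 100% = digitonin-killed cells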)
# Details: HepG2 viability, 24-48 h, at 10 µM, active compounds read high
row,SMILES,inhibition
1,CC(Nc1nncc(-c2cccc(F)c2)n1)c1ccc(F)cc1 (stereo not given),4%
2,FC(F)(F)c1ccc2nc(-c3cccc(-c4ccc(CNCCc5ccncc5)cc4)c3)[nH]c2c1,23%
3,CN1CCC(Oc2ccc(CN3CC[C@H](NC(=O)c4ccc(F)c(F)c4)C3)c3ccccc23)C1 (stereo not given in full),20%
4,CCC1(C)CC(CCNCc2ccccc2O)(c2ccccc2OC)CCO1 (stereo not given),10%
5,COc1ccc(N2CCN(CCCCNC(=O)c3ccc(NC(=O)c4cc(C(F)(F)F)cc(C(F)(F)F)c4)cc3)CC2)cc1OC,9%
6,COc1ccc2nccc([C@@H](O)CN3CCC(NCc4cc5oc(=O)[nH]c5cc4F)CC3)c2c1,-9%
7,CC(C)CCN=C(N)Nc1ccc(OCCCOc2ccc(NC(N)=NCCC(C)C)cc2)cc1,0%
8,COC(=O)c1ccc(NC(=O)Nc2cccc(CCNCc3ccccc3)c2)cc1,2%
9,N#Cc1cccc(NC(=O)Nc2cccc(-c3ccc(-c4nc5ccc(C(F)(F)F)cc5[nH]4)cc3)c2)c1,54% (active)
10,CC1CCC(C(C)C)C(OC(=O)CSc2nnc3c(n2)[nH]c2ccccc23)C1 (stereo not given),-5%
11,COC(=O)c1cc(C(=O)CN(Cc2ccccc2)C(C)C)ccc1O,7%
12,O=C(NCc1ccc(C(=O)NC2CCCCCC2)cc1)c1ccc(O)c(-c2ccc(Cl)c(Cl)c2)c1,-1%
13,COc1ccc(NC(=O)c2ccc3[nH]c(-c4ccc(Cl)cc4)cc3c2)cc1OCCN(C)C,32%
14,NC(N)=Nc1nc(-c2cccc(NC(=O)NCc3ccc(OC(F)(F)F)cc3)c2)cs1,-3%
15,FC(F)(F)c1ccc2nc(-c3ccc(-c4ccc(CNCCc5ccncc5)cc4)cc3)[nH]c2c1,26%
16,CN(C(=O)/C=C/c1c(Cl)cccc1Cl)C1CCN(CCCCCNC(=O)/C=C/c2ccc(Cl)c(Cl)c2)CC1,78% (active)
17,COc1ccc(CCn2c(=N)c(C(=O)NCc3cccnc3)cc3c(=O)n4ccccc4nc32)cc1,16%
18,COc1cc(F)c2ncc(Cl)c(CCN3CCC(NCc4ccc5c(c4)NC(=O)CS5)CC3)c2c1,27%
19,Fc1ccc2nc(-c3ccc(-c4cccc(CN5CCN(c6ccncc6)CC5)c4)cc3)[nH]c2c1,66% (active)
20,O=c1cc(NCCCNCc2cc(Br)ccc2F)[nH]c2ccccc12,-2%

row,SMILES,inhibition
1,O=C(Nc1ccc(S(=O)(=O)N2CCCCCC2)cc1)c1cc(-c2ccccc2O)n[nH]1,16%
2,CC(C)NCc1cccc(-c2ccc(-c3nc4ccccc4[nH]3)cc2)c1,4%
3,O=C(NCCCCN1CCC(c2c[nH]c3ccccc23)CC1)c1sc(-c2ccc(C(F)(F)F)cc2)nc1CO,34%
4,O=C(Nc1ccc(Cl)cc1F)NC1CCN(CCCCCNC(=O)[C@@H]2C[C@H]2c2ccc(Cl)c(Cl)c2)CC1,46%
5,Cc1ccc2nc(C)cc(Nc3ccccc3O)c2c1,0%
6,CC(C)c1ccc(-c2nc3ncc(Cl)cc3[nH]2)cc1,3%
7,COc1cc(-n2cnc3cc(-c4ccc(Cl)cc4)sc3c2=O)ccc1OCCN1CCC(c2cccc(NC(C)=O)c2)CC1,61% (active)
8,COc1ccc2nccc(N3CCC(CCNCc4ccc5c(n4)NC(=O)CS5)CC3)c2n1,32%
9,Nc1ncc(-c2ccsc2)c2ccc(-c3cnc[nH]3)cc12,31%
10,NOCCCCOc1ccccc1,12%
11,Fc1ccc(-c2cncc(Nc3ccncc3)n2)cc1,8%
12,COc1ccc2nccc([C@@H](O)CN3CCC(NCc4ccc5sc(=O)[nH]c5c4)CC3)c2c1,1%
13,CCc1ccc(CN2CCC(CNC(=O)c3cc(-c4cccc(F)c4)cs3)C2)cc1 (stereo not given),23%
14,CCOc1ccccc1CNc1nccc(NCCc2cn(C)c3ccccc23)n1,27%
15,CCCCCCCCCCN1C(=O)C2C(CCCCNC(C)=O)NC3(C(=O)N(Cc4ccc(C(C)(C)C)cc4)c4ccccc43)C2C1=O (stereo not given),3%
16,CC(CN)OCn1cnc2c(N)ncnc21 (stereo not given),17%
17,O=C(NCCc1ccc(Cl)c(Cl)c1)[C@@H]1CCCN1C(=O)c1ccc(O)c(-c2cccc(C(F)(F)F)c2)c1,0%
18,COc1cc(C(F)(F)F)cc2[nH]c(CNCCCNc3nc4ccccc4[nH]3)cc12,59% (active)
19,CC(C)CSc1cc(C(=O)Nc2cc(Cl)ccc2O)ccn1,36%
20,O=C(NC1CCN(c2ccnc3cc(Cl)ccc23)C1)c1cccc(F)c1 (stereo not given),30%
